Screens (PubChem)
HEK cytotox = Cytotoxic Profiling in HEK 293 Cell Line of Diverse Libraries Using Quantitative High-Throughput Screening | Potency, µM (titrated, usually from 115 µM), most hits filed as inhibitors | 6.6% of 94,000 active | HEK 293 viability, ATP luminescence (CellTiter-Glo), 48-72 h; also: nearly all actives have a fitted effect of over 60% in size
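250 HEK 293 cells/well; compound by pintool; incubated 48 or 72 hr at 37 degree Celsius; CellTiter-Glo added, 10 min RT, luminescence imaged.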
hNpr1 antagonist = Natriuretic polypeptide receptor (hNpr1) antagonism - Primary qHTS. 1.6% of 76,000 active. HEK293 hNpr1 GloSensor cGMP, ANP-stimulated luminescence. Potency, µM (titrated, usually from 46.3 µM), actives largely listed as inhibitors. Atrial natriuretic peptide receptor 1 (Homo sapiens), P16066; calls by dose curve; also: nearly all actives have a fitted effect of over 60% in size
Target sequence (P16066 whole entry, looked up): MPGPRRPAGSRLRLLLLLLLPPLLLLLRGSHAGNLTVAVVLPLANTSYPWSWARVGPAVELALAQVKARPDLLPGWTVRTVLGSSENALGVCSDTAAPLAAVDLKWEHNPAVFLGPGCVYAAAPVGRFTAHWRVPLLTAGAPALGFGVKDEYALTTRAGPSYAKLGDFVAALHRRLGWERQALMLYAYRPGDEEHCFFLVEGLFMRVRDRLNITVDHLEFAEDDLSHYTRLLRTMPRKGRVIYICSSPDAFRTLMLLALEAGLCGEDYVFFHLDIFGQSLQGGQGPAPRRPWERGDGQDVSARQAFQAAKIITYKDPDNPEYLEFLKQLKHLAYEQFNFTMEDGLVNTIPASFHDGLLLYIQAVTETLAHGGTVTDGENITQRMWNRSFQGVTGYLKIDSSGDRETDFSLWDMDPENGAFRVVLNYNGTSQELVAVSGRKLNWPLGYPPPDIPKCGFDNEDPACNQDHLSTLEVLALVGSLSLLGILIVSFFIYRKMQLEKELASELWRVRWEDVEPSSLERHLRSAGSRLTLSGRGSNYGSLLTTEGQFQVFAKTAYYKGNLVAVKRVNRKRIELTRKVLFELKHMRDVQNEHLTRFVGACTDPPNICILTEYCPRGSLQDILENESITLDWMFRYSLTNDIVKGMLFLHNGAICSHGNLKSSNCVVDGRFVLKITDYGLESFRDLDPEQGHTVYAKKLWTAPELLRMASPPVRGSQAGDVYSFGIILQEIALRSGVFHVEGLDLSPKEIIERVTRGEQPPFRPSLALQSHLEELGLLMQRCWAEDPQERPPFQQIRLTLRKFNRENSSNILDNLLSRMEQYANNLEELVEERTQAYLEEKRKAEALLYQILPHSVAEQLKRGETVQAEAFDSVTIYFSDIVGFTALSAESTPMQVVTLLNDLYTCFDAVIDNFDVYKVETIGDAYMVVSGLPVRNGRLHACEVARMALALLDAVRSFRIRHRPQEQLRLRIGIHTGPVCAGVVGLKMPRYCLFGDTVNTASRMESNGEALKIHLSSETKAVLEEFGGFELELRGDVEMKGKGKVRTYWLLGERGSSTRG
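Compound pre-incubated 30 min at room temperature on GloSensor-loaded HEK293 cells stably carrying hNpr1 and the pGS-40F cGMP biosensor. Stimulation uses hNppA at 0.1 nM final; luminescence is taken at baseline and 20 min post-agonist.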
GPT2 inhibitor = Primary qHTS assay for inhibitors of Glutamate pyruvate transaminase 2 (GPT2) | Alanine aminotransferase 2 (Homo sapiens), Q8TD30 | Recombinant GPT2, coupled pyruvate oxidase/HRP Amplex Red fluorescence | Potency, µM (series often up to 57.7 µM), usual class: inhibitors | 0.25% of 100,000 active | AID 1671188, 2021; also: nearly all actives have a fitted effect of over 60% in size
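Inhibition is scored from Amplex Red fluorescence generated when pyruvate oxidase and HRP act on pyruvate released by GPT2. Reactions contain 10ng/uL enzyme, 250uM a-KG and 2mM L-alanine and run 30 min at room temperature.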
3T3 cytotox = Cytotoxic Profiling in NIH 3T3 Cell Line of Diverse Libraries Using Quantitative High-Throughput Screening. NIH 3T3 viability, CellTiter-Glo ATP luminescence, 48-72 h. Potency, µM (doses to about 96.7 µM), usual class: inhibitors. 4.3% of 94,000 active. AID 1345082, 2018; also: nearly all actives have a fitted effect of over 55% in size
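Cytotoxicity is measured as loss of cellular ATP: NIH 3T3 cells (400/well) are exposed to compound for 48 or 72 hr at 37 °C, then CellTiter-Glo luminescence is imaged after 10 min at room temperature.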
FLuc inh = Firefly luciferase inhibition profiling of diverse chemical library using quantitative high-throughput screening; Potency, µM (titrated, usually from 115 µM), hits mostly inhibitors; purified P. pyralis luciferase, luminescence, biochemical; 2.5% of 76,000 active; also: nearly all actives have a fitted effect of over 65% in size
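Cell-free enzyme assay, 10nM P. pyralis luciferase, luciferin and ATP each at 10uM. Inhibition profiled over a 6-point titration, read as luminescence.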
Hits are given with their value; i = inactive; ? = inconclusive; nt = no result shown; [ ] = another dose, or the depositor's remark. A selection: hits, their analogues and other compounds. The true share with any hit is near 10%. Unless noted, calls follow the shape of the dose curve; as a rule, active = well fitted curve in the direction sought with a large enough effect; inconclusive = small, poorly fitted or top-dose-only effect, or another doubt; inactive = no such curve, though single readings can be large; an effect the other way counts as inactive or inconclusive.

SMILES	HEK cytotox	hNpr1 antagonist	GPT2 inhibitor	3T3 cytotox	FLuc inh
COCCNC(=O)C1COC2(CCN(C(=O)c3ccccc3F)CC2)N1C(=O)c1ccco1 (stereo not drawn)	i	i	i	i	i
O=C(c1cccc(C(F)(F)F)c1)N1CCOCC2(CN(Cc3cc(F)cc(F)c3)C2)C1	i	i	i	i	i
O=C(NC1CCCN(c2cc(-c3ccccc3)[nH]n2)C1)c1ccc2cc[nH]c2c1 (stereo not drawn)	?	?	?	?	14.1µM
O=C(c1ccc(C(F)(F)F)cc1)N1CC2(Cc3ccccc3NC2=O)C1	?	nt	i	i	nt
CC1(c2ccccc2)N(Cc2ccccc2)C(=O)OC12CCN(C(=O)c1ccc(F)cc1)CC2 (stereo not drawn)	?	i	i	?	i
CN1C(=O)CC[C@]2(C(=O)NCc3ccccc3Cl)CCCC[C@@H]12	i	i	i	i	i
Cc1nn(-c2ccccc2)c2c1C(C(C)C)N(C1CCCN(C(=O)c3ccc(Cl)nc3)C1)C2=O (stereo not drawn)	39.8µM	nt	nt	?	nt
COCCNC(=O)[C@H]1C[C@H](Oc2ccccc2)CN1C(=O)c1cccc(C)c1	i	i	i	?	i
CC(=O)O[C@@H]1[C@H](O[C@@H]2OC[C@](O)(CO)[C@H]2O)[C@@H](O[C@@H]2O[C@@H](C)[C@H](O)[C@@H](O[C@@H]3O[C@H](CO)[C@@H](O)[C@H](O)[C@H]3O)[C@H]2O)[C@H](OC(=O)[C@]23CCC(C)(C)C[C@H]2C2=CCC4[C@@]5(C)C[C@H](O)[C@H](O[C@@H]6O[C@H](C(=O)O)[C@@H](O)[C@H](O)[C@H]6O)[C@@](C)(C(=O)O)C5CC[C@@]4(C)[C@]2(C)CC3)O[C@@H]1C (stereo partly drawn)	nt	nt	i[11.5 µM]	nt	nt
COCCN1C(=O)c2cccn2CC1CNC(=O)Cn1nc(C(F)(F)F)cc1C (stereo not drawn)	i	i	i	i	i
CC1CCN(C(=O)C[C@@H]2c3nc(NC(=O)c4ccc(F)cc4)sc3C[C@@H]3[C@](C)(CO)[C@H](O)CC[C@]32C)CC1	?	i	i	79µM	i
O=C(Nc1cccc(-c2nnc3n2CCCC3)c1)c1cc(-c2ccccc2)n[nH]1	28µM	?	i	i	2.2µM
CSCCNC(=O)C1CCN(c2nccc(Nc3ccccc3Cl)n2)CC1	?	nt	i	35µM	nt
COc1cc(-c2nc(-c3c(C)noc3C)cc3[nH]c(C)cc23)ccn1	89µM	i	i	?	i
CC(C)C(=O)N1CCC2(CC1)OC(=O)N(Cc1ncccn1)C2(C)c1ccccc1 (stereo not drawn)	i	i	i	89.1µM	i
Cn1c(CN2CCOC[C@H]2c2ncc(-c3ccc(Cl)s3)[nH]2)nc2ccccc21	?	?	i	89.1µM	i
Cc1nn(-c2ccccc2)c2c1C(C(C)C)N(C1CCCN(C(=O)N(C)C)C1)C2=O (stereo not drawn)	i	nt	nt	i	nt
CC(C)S(=O)(=O)c1ncc(CN(C)Cc2cnn(C)c2)n1CCc1ccccc1	i	i	i	i	i
Cc1ccc(-c2noc([C@@H]3C[C@H](NS(=O)(=O)c4ccc5ccccc5c4)CN3C)n2)cc1	?	i	i	?	20µM
O=C(COc1ccccc1)N[C@H]1CO[C@H]2[C@@H]1OC[C@@H]2n1cc(CC2CCCCC2)nn1	i	i	i	40µM	i
CN1CCN(c2nc3c(c(=O)[nH]2)CCN(Cc2ccc4[nH]ccc4c2)CC3)CC1	i	i	i	i	i
CC(C)Oc1cc(-c2ccc(C(C)N3CCOCC3)cc2)nc(N)n1 (stereo not drawn)	?	i	i	?	35.5µM
CC(C)C[C@@H]1N[C@H](C(=O)NCc2ccccn2)Cc2cn(Cc3ccncc3)c3cccc1c23	25µM	i	?	?	i
O=C(NCc1cccc(C(F)(F)F)c1)[C@@H]1CCCN1c1nccc(Nc2ccccc2Cl)n1	?	nt	i	?	nt
CNC(=O)c1cccc(-c2cnc(Nc3ccc4c(c3)OCCO4)c3c2CCO3)c1	79µM	?	i	?	5.6µM
SMILES	HEK cytotox	hNpr1 antagonist	GPT2 inhibitor	3T3 cytotox	FLuc inh
COc1ccccc1-c1cccc(C(=O)N2CCN([S+](=O)([O-])c3cccs3)CC2)c1	20µM	nt	i	?	nt
COCc1ccc2c(c1)c(OC(C)(C)C(=O)NCCN1CCOCC1)nn2Cc1cccnc1	i	i	i	?	i
CN1C(=O)CCC2(CNC(=O)Cc3c[nH]c4ccccc34)CCCC=C12 (stereo not drawn)	?	i	i	?	i
c1cc(-c2cc(-c3ccncc3)c3cncn3c2)c2cc[nH]c2c1	89µM	i	?	?	i
COc1cc(CN2C[C@@H](F)[C@@H](OCc3nc4ccc(F)cc4[nH]3)C2)cc(OC)c1OC	i	i	i	i	i
Cc1ccc(C)n1-c1ccc(C(=O)N2CCC3(CCC(=O)N(CC4CC4)CC3)CC2)cc1	?	nt	i	?	nt
OC(c1cccc(C(F)(F)F)c1)c1nc(Nc2ccncc2)n[nH]1 (stereo not drawn)	?	i	i	i	i
CC1(c2ccccc2)N(Cc2ccccc2)C(=O)OC12CCN(C(=O)c1cccc(O)c1)CC2 (stereo not drawn)	79.4µM	i	i	?	i
CCN1C(=O)Cc2cc(C(=O)NCc3c(C)cc(C)cc3C)ccc21	40µM	i	i	?	i
CC(C)c1ccc(NC(=O)CN2C(=O)NC3(CCOCC3)C2=O)cc1	i	i	i	i	i
Cc1ccc(-c2cc3c(=O)n(CCNC(=O)Cc4ccsc4)ccn3n2)cc1C	?	i	i	?	5µM
CN1Cc2ncnc(NCC3CC3)c2CN(c2ccccc2)C1=O	i	i	i	?	i
CN(C)c1nc(NCCN2CCOC2=O)ncc1F	i	i	i	i	i
CCOC(=O)Cn1nc2n(c1=O)CCN(Cc1cccc(Cl)c1)C2=O	i	i	i	i	i
COC(=O)c1ccc2nc(CO[C@H]3CN(Cc4cccnc4)C[C@H]3F)[nH]c2c1	i	i	i	i	i
C[C@]1(CO)[C@H]2Cc3sc(NC(=O)c4ccc(F)cc4)nc3[C@@H](CC(=O)NC3CCCCC3)[C@]2(C)CC[C@H]1O	?	i	i	?	i
